Assay outcomes deposited in PubChem BioAssay by National Center for Advancing Translational Sciences (NCATS).
Resorufin fluor: qHTS Assay for Spectroscopic Profiling in Resorufin Spectral Region; Compound fluorescence, resorufin region 547/598 nm, buffer; stronger effect = higher value; max dye-equivalent concentration, M; actives 0.04% (n = 59,000); AID 588, 2007
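Intrinsic fluorescence profiled in the resorufin window (ex 547 nm, em 598 nm) after 15 min at room temperature in pH 8.0 Tris buffer (100 mM); responses normalized against a six-point resorufin standard series as dye-equivalent concentration.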
Rhodamine fluor: qHTS Assay for Spectroscopic Profiling in Rhodamine Spectral Region; Rhodamine-region fluorescence, 547/598 nm, Tris buffer; stronger effect = higher value; max dye-equivalent concentration, M; actives 0.05% (n = 59,000); AID 594, 2007; in the data active means max dye-equivalent concentration above about 11 nM; inconclusive means between about 1.1 nM and that limit
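Read-out is relative fluorescence at 547 nm excitation and 598 nm emission, expressed as dye-equivalent concentration using rhodamine standards on every plate. Each compound was profiled across a concentration series after 15 min in 100 mM Tris, pH 8.0.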
A488 fluor: qHTS Assay for Spectroscopic Profiling in A488 Spectral Region; AID 591, 2007; actives 0.1% (n = 59,000); max dye equivalency, M; compound autofluorescence, A488 spectral region, dye equivalency; Compound Type: qHTS ECL - MLSMR
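Compound autofluorescence was read in 100 mM Tris pH 8.0 after 15 min at room temperature, ex 480 nm/em 540 nm. Intensities were converted to A488 dye-equivalent concentration using an on-plate six-point A488 standard curve.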
Fluorescein fluor: qHTS Assay for Spectroscopic Profiling in Fluorescein Spectral Region; max fluorescein-equivalent concentration, M; Compound autofluorescence, 480/540 nm, fluorescein-equivalent; stronger effect = higher value; actives 0.91% (n = 59,000); in the data active means max fluorescein-equivalent concentration above about 10 nM; inconclusive means between about 1.1 nM and that limit
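Compounds (23 nL) in 100 mM Tris pH 8.0, 15 min at room temperature, then fluorescence read at 480 nm excitation/540 nm emission. Signal converted to fluorescein-equivalent concentration from an on-plate fluorescein standard curve.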
A647 fluor: qHTS Assay for Spectroscopic Profiling in A647 Spectral Region; Compound fluorescence, A647 channel (570/671 nm), Tris buffer; max dye-equivalent concentration, M; 59,000 tested, under 10 active
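Fluorescence read (570 nm ex, 671 nm em) after 15 min RT incubation of compounds in 100 mM Tris buffer, pH 8.0; values expressed as dye-equivalent concentration against a six-point A647 standard series on each plate.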
Texas Red fluor: qHTS Assay for Spectroscopic Profiling in Texas Red Spectral Region. Compound fluorescence, Texas Red channel, 547/618 nm; stronger effect = higher value. max dye-equivalent concentration, M. actives 0.06% (n = 59,000). AID 587, 2007; in the data active means max dye-equivalent concentration above about 10 nM; inconclusive means between about 1.1 nM and that limit
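Compound titrations in 100 mM Tris pH 8.0 were incubated 15 min at room temperature and read at 547 nm excitation / 618 nm emission. Texas Red six-point standard curve on each plate converted fluorescence to dye-equivalent concentration.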
Numbers stand for hits; – = inactive; ? = inconclusive; ! = a repeat was not active. Hits are enriched below; roughly 0.96% of the tested compounds scored in any of these assays. Unless noted, how the calls were made is not given here.

SMILES | Resorufin fluor | Rhodamine fluor | A488 fluor | Fluorescein fluor | A647 fluor | Texas Red fluor
CN(C)c1ccc(C2C=C(c3ccc(Cl)cc3OC(F)F)Nc3ncnn32)cc1 (stereo not given) | – | – | – | 1.49e-08M | – | –
COc1ccccc1C1C=C(c2ccc(Cl)cc2)Nc2nc(NS(C)(=O)=O)nn21 (stereo not given) | – | – | – | 1.49e-08M | – | ?
O=c1oc2c(CN3CCCCC3)c(O)ccc2cc1-c1nc2ccccc2[nH]1 | – | – | 1.4e-07M | 2.8e-06M | – | –
CCN(CC)c1ccc2cc(C(=O)Nc3ccc(-n4cnnn4)c(OC)c3)c(=O)oc2c1 | – | – | 3.4e-08M | 6.7e-07M | – | –
CC[C@@H]1OC(=O)[C@@H](C)[C@H](O[C@@H]2C[C@@](C)(OC)[C@@H](O)[C@H](C)O2)[C@H](C)[C@H](O[C@@H]2O[C@@H](C)C[C@@H](N(C)C)[C@H]2O)[C@@](C)(O)C[C@H](C)C(=O)[C@@H](C)[C@H](O)[C@@]1(C)O | – | – | – | ? | – | –
N#CC(C(=O)NC1CC1)c1nc2ccccc2nc1N1CCN(C/C=C/c2ccccc2)CC1 (stereo not given) | – | – | ? | 1.29e-07M | – | –
CCOC(=O)SC1=N/C(=C\c2ccc(N(C)C)cc2)C(=O)S1 | – | – | – | 1.01e-08M | – | –
Cc1cccc(-c2c3c(=O)n(C)c(=O)n(C)c3c3c(C)cc(C)nn23)c1 | – | – | – | ? | – | –
C[C@@H]1C[C@@H]2[C@H]3CCC4=CC(=O)C=C[C@]4(C)[C@]3(Cl)[C@@H](O)C[C@@]2(C)[C@@]1(O)C(=O)CO | – | – | – | ? | – | –
OC[C@@H]1O[C@@H](n2cnc3c(NCc4ccco4)ncnc32)[C@H](O)[C@H]1O | – | – | – | – | – | –
O=S(=O)(Cc1ccccc1)N1CCc2ccccc21 | 1.6e-08M | 2.1e-08M | ? | 3.4e-08M | – | 2e-08M
COc1ccc(NC(=O)C2Cc3ccccc3CN2C(=O)c2ccccc2)cn1 (stereo not given) | – | – | ? | 5.91e-08M | – | –
COc1ccc(C2C=C(c3ccc(Cl)cc3)Nc3nc(NC(C)=O)nn32)cc1 (stereo not given) | – | – | – | 2.78e-08M | – | –
CN1CCc2c(cc(O)c(O)c2Cl)[C@H](c2cccc(Cl)c2)C1 | – | – | – | ? | – | –
COc1ccc(N=c2oc3cc(O)ccc3cc2C(=O)NCC2CCCO2)cc1 (stereo not given) | – | – | – | – | – | –
N#CC(C(=O)NC1CC1)c1nc2ccccc2nc1N1CCCC1 (stereo not given) | – | – | ? | 1.79e-07M | – | ?
CN1CCN(C(=O)CSc2nc(-c3cccs3)cc(-c3cccs3)c2C#N)CC1 | – | – | – | 2.04e-08M | – | ?
c1ccc2c(c1)CCC[C@H]2C1=NCCN1 | – | – | – | ? | – | ?
Nc1nc(Cl)nc2c1ncn2[C@@H]1O[C@@H](CO)[C@@H](O)[C@H]1O | – | – | – | ? | – | –
Cc1ccc2[nH]c3c(c2c1)CN(C(=O)CN1CCN(c2ccccn2)CC1)CC3 | – | – | – | 1.8e-08M | – | –
CC1(C)CCC(NC(=O)[C@H](N)CCC(=O)O)CC1 | – | – | – | ? | – | –
COc1ccc(CCN(C)CCC[C@@](C#N)(c2cc(OC)c(OC)c(OC)c2)C(C)C)cc1OC | – | – | – | ? | – | –
Cc1cc(N2CCOCC2)n2nc(-c3cccc(F)c3)cc2n1 | – | – | – | 1.1e-08M | – | –
CC(=O)Nc1nc2n(n1)C(c1ccc(F)cc1)C=C(c1ccccc1)N2 (stereo not given) | – | – | – | 1.4e-08M | – | –
O=C(NC1=NCCS1)C1Cc2ccccc2CN1C(=O)c1ccccc1 (stereo not given) | – | – | – | – | – | ?
SMILES | Resorufin fluor | Rhodamine fluor | A488 fluor | Fluorescein fluor | A647 fluor | Texas Red fluor
CCCn1nc(-c2ccccc2)c2nc3ccccc3nc21 | – | – | 1.12e-08M | 2.01e-07M | – | –
N=c1oc2c3c4c(cc2cc1C(=O)Nc1ccccc1)CCCN4CCC3 | – | ? | 2.5e-08M | 4.7e-07M | – | ?
Nc1ncnc2c1ncn2[C@@H]1O[C@@H](CO)[C@H](O)[C@@H]1O | – | – | – | – | – | –
COc1cc(C(=O)O[C@@H]2CC(C)=CC[C@@]3(C)CC[C@](O)(C(C)C)[C@H]23)ccc1O | – | – | – | – | – | –
Cc1ccc2[nH]c3c(c2c1)CN(C(=O)CN1CCSCC1)CC3 | – | – | – | ? | – | ?
NS(=O)(=O)c1cc2c(cc1Cl)NCNS2(=O)=O | – | – | – | 1.08e-08M! | – | –
Cn1ncc(N=Cc2ccccc2O)c1C(=O)Nc1ccccc1 | – | – | – | – | – | –
O=C(Nc1cccc(F)c1)N1CC2(CCN(C(=O)c3cc(C(F)(F)F)cc(C(F)(F)F)c3)CC2)C1 | – | – | – | ? | – | –
C[C@@H]1C(=O)O[C@@H]2C[C@@]34[C@H]5C[C@@H](C(C)(C)C)[C@@]36[C@@H](OC(=O)[C@@H]6O)O[C@]4(C(=O)O5)[C@@]12O | – | – | – | – | – | –
Cc1ccc(N2C(=O)C3C(C2=O)C(C(=O)c2ccc(Cl)cc2)N2CCCC32)cc1 (stereo not given) | – | – | ? | 3.12e-08M | – | –
CC(C)(C)[C@@]1(O)CCN2C[C@@H]3c4ccccc4CCc4cccc(c43)[C@@H]2C1 | – | – | – | ? | – | –
Cc1cc(-c2ccccc2C(=O)O)on1 | – | – | – | ? | – | ?
CC(=O)OCC(=O)[C@@]1(O)CC[C@@H]2[C@@H]3CCC4=CC(=O)CC[C@@]4(C)[C@H]3C(=O)C[C@]21C | – | – | – | – | – | ?
Cc1ccc2[nH]c3c(c2c1)CN(C(=O)CN1CC(C)OC(C)C1)CC3 (stereo not given) | – | – | – | 1.1e-08M | – | –
CCN(CC)c1ccc2c(Cl)c(Br)c(=O)oc2c1 | – | – | – | ? | – | –
CCN1C(=O)c2cccc3cccc1c23 | – | – | – | – | – | ?
COc1ccc(-c2coc3ccc(O[C@@H]4O[C@@H](COC(C)=O)[C@@H](OC(C)=O)[C@@H](OC(C)=O)[C@H]4OC(C)=O)cc3c2=O)cc1 | – | – | – | – | – | –
COc1ccc(CCNS(=O)(=O)c2ccc(C3CNC(=O)C3)cc2)cc1OC (stereo not given) | – | – | – | – | – | –
O=C(/C=C\c1ccc(O)c(O)c1)O[C@H]1C[C@@](O)(C(=O)O)C[C@H](O)[C@@H]1O | – | – | – | – | – | –
Cn1c(=O)[nH]c2cc(Cl)cnc21 | – | – | – | 1.8e-08M | – | –
CN(C)Cc1ccccc1-c1nccc(NCc2cccs2)n1 | – | – | – | 1.09e-08M | – | –
Cc1cc(OCC(=O)NCCN2CCOCC2)ccc1Br | – | – | – | 2.3e-08M | – | –
Cn1ncc(N=Cc2c(O)ccc3ccccc23)c1C(=O)N1CCOCC1 | – | – | – | 1.67e-08M | – | –
CCn1nc(-c2ccccc2)c2nc3ccccc3nc21 | – | – | 1.2e-08M | 2.42e-07M | – | –
